Assay results published in the supplement of paper PMC6555819.

Tests used:
Assay in all cases: PBM binding z-score (relative to random genomic background probes); higher = stronger binding; sequences stand for … in GC…GCGATTGACAGCGTAGAATGAAGG
[1] = test system: FXR:RXRa (NR concentration 270 nM, RXRa partner concentration 90 nM)
In short: (§1)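 Random background probes are the reference for binding z-scores. These scores derive from regression-normalized fluorescence on custom Agilent 4×180K protein-binding microarrays incubated 1 h with ligand-free nuclear receptor dimers. Binding was detected with antibodies against each partner (one per run).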

[2] = test system: LXRa:RXRa (NR concentration 270 nM, RXRa partner concentration 90 nM)
In short: as §1

[3] = test system: LXRa homodimer (NR concentration 270 nM)
In short: as §1

[4] = test system: LXRb:RXRa (NR concentration 270 nM, RXRa partner concentration 90 nM)
In short: as §1

[5] = test system: LXRb homodimer (NR concentration 270 nM)
In short: as §1

[6] = test system: PPARa:RXRa (NR concentration 270 nM, RXRa partner concentration 90 nM)
In short: as §1

[7] = test system: PPARg:RXRa (NR concentration 180 nM, RXRa partner concentration 90 nM)
In short: as §1

[8] = test system: PPARg:RXRa 270nM:90nM, anti-RXR (NR concentration 270 nM, RXRa partner concentration 90 nM)
In short: as §1

[9] = test system: PPARg:RXRa 30nM:10nM, anti-RXR (NR concentration 30 nM, RXRa partner concentration 10 nM)
In short: as §1

[10] = test system: PPARg:RXRa 90nM:30nM, anti-RXR (NR concentration 90 nM, RXRa partner concentration 30 nM)
In short: as §1

[11] = test system: PPARg:RXRa DBDmut IVT, anti-RXR (DBD mutation: RXRa K156A/R161A, NR concentration 270 nM, RXRa partner concentration 90 nM)
In short: as §1

[12] = test system: PPARg:RXRa IVT, anti-PPARg (NR concentration 270 nM, RXRa partner concentration 90 nM)
In short: as §1

[13] = test system: PPARg DBDmut:RXRa IVT, anti-PPARg (DBD mutation: PPARg1 K132A/R137A, NR concentration 270 nM, RXRa partner concentration 90 nM)
In short: as §1

[14] = test system: PPARg DBDmut IVT, anti-PPARg (DBD mutation: PPARg1 K132A/R137A, NR concentration 270 nM)
In short: as §1

[15] = test system: PPARg homodimer (NR concentration 180 nM)
In short: as §1

[16] = test system: PXR:RXRa (NR concentration 270 nM, RXRa partner concentration 90 nM)
In short: as §1

[17] = test system: PXR homodimer (NR concentration 270 nM)
In short: as §1

[18] = test system: RARa:RXR (NR concentration 270 nM, RXRa partner concentration 90 nM)
In short: as §1

[19] = test system: RARa homodimer (NR concentration 270 nM)
In short: as §1

[20] = test system: RARb:RXRa (NR concentration 270 nM, RXRa partner concentration 90 nM)
In short: as §1

| Sequence | PBM binding z-score [1] | PBM binding z-score [2] | PBM binding z-score [3] | PBM binding z-score [4] | PBM binding z-score [5] | PBM binding z-score [6] | PBM binding z-score [7] | PBM binding z-score [8] | PBM binding z-score [9] | PBM binding z-score [10] | PBM binding z-score [11] | PBM binding z-score [12] | PBM binding z-score [13] | PBM binding z-score [14] | PBM binding z-score [15] | PBM binding z-score [16] | PBM binding z-score [17] | PBM binding z-score [18] | PBM binding z-score [19] | PBM binding z-score [20] |
| --- | --- | --- | --- | --- | --- | --- | --- | --- | --- | --- | --- | --- | --- | --- | --- | --- | --- | --- | --- | --- |
| TCATATAGGTAAATGTGAAAGTCGAACGATATGA | 0.203 | 0.245 | -0.116 | 0.343 | -0.015 | 0.983 | 1.44 | 2.01 | 3.79 | 2.88 | 3.33 | 2.26 | 1.69 | 1.36 | 0.31 | 0.168 | -0.0723 | 0.602 | 0.286 | 0.153 |
| CCTCGGAGGACGACAGGAGGTCAGAGCTGCCAGA | 0.759 | 1.38 | 0.305 | 1.13 | -0.711 | 1.8 | 0.288 | 0.213 | -0.596 | -0.215 | -0.728 | -0.00812 | -0.427 | -1.79 | 1.19 | 1.89 | -0.155 | 2.06 | 0.247 | 2.18 |
| ACTATTAGCTGAGACGAGGGCAACCGATAGGTTG | 0.185 | -0.00873 | 0.0861 | 0.0453 | 0.238 | 0.0501 | 0.663 | 0.238 | -0.205 | 0.302 | -0.032 | 0.377 | -0.216 | -0.0358 | -0.21 | 0.33 | 0.536 | 0.226 | 0.488 | 0.935 |
| CAAACTAGGTCACGAAAGGTCAAGGTCGAATGAC | 7.28 | 7.82 | 6.86 | 6.75 | 1.7 | 6.43 | 10.6 | 8.38 | 7.12 | 8.5 | 8.73 | 9.06 | 5.16 | 2.59 | 5.42 | 6.88 | 3.03 | 7.71 | 3.81 | 5.62 |
| TAGCCTCGGTCAGATCGGGCCAGTATACGCTATA | -0.00556 | -0.383 | -0.622 | -0.821 | -0.951 | -0.586 | 0.128 | -0.706 | -0.684 | -1.07 | -1.11 | -0.335 | -0.636 | -1.63 | -1.18 | -0.533 | -1.31 | -0.301 | -1.52 | 1.78 |
| CGTCAAAGATCAACTAAGGTAACGTAAAGCACGC | 1.52 | 0.952 | 0.0696 | 0.635 | -0.0274 | 1.19 | 0.897 | 0.957 | 0.274 | 0.711 | -0.00407 | 0.5 | 0.6 | 0.489 | 0.91 | 1.32 | 0.224 | 1.52 | 0.595 | 0.548 |
